The nature of test [1]: Cellular Toxicity (caspase-3) Hek293 (AID 664).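 Further: cells exposed to compound for 16 h at 37 °C before readout.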 The settings on record: HEK293 caspase-3 activation, DMSO = 0%, 100 µM tamoxifen = 100%; at 92.2 µM (top of the series). Summed up: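 qHTS, HEK293 (human embryonic kidney), 16 h cpd exposure in complete medium. Caspase-3/7 activation = luminescence increase; normalized to DMSO/100 uM tamoxifen; Hill-fit AC50.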
A short description of test [2]: Cellular Toxicity (caspase-3) N2a (AID 665).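 Further: compound exposure lasted 16 h at 37 °C before readout.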 Summed up:
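Caspase-3/7 activation, measured as increased luminescence from aminoluciferin release, is quantified in mouse N2a cells exposed to compounds for 16 h. Values are normalized to DMSO and 10 uM staurosporine, with AC50 derived by Hill modelling.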

Test [3] in a line: Cellular Toxicity (caspase-3) NIH 3T3 (AID 666).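 Further: caspase signal read after 16 h compound exposure; 0% = DMSO basal and 100% = 100 µM tamoxifen stimulation.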 Summed up: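 Cells were plated at 1000 per well and incubated 5 hr at 37°C, then compound was added for 16 hr. Caspase-Glo 3/7 reagent followed for 20 min at room temperature before luminescence was read.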
A short description of test [4]: Cellular Toxicity (caspase-3) Renal Proximal Tubule (AID 667).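 Further: cells exposed to compound for 16 hours at 37 °C before detection; 0% = DMSO basal and 100% = 10 µM staurosporine.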 In short, it runs like this:
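In qHTS format, rat primary proximal tubule cells seeded at 1000 per well are exposed to compounds for 16 hours at 37 °C. An increase in Caspase-Glo 3/7 luminescence indicates caspase activation.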

Test [5] deals with Cytochrome P450 3A4 (Homo sapiens) (UniProt P08684). As to the kind of experiment: qHTS Assay for Inhibitors and Substrates of Cytochrome P450 3A4 (AID 884). Further: on the % scale 0 is the no-effect control and ±100 the full control effect; nearly all actives have a fitted effect of over 50% in size. In short, it runs like this:
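Luminescent readout of luciferin produced by CYP3A4 (20 nM) dealkylation of Luciferin-PPXE, 25 uM (its KM). NADPH-driven reaction ran 60 min at RT after 10 min compound preincubation; data scaled to 57 uM ketoconazole as 100% inhibition.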

The nature of test [6]: Cell Viability - LYMP2-001 (AID 921).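 Further: cells exposed to compound for 24 h at 37 °C; nearly all actives have a fitted effect of over 70% in size.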 Further: potency means the concentration at half of the fitted maximal effect. Summed up:
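qHTS, 1536-well; lymphoblastoid cells, 24 hr compound, 37 C; ATP by CellTiter-Glo, 30 min RT; luminescence; Hill-fit AC50.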

Test [7] can be described thus: MultiTox-Fluor Cytotoxicity Assay - LYMP1-001 - Dead Cells (AID 946). Further: potency means the concentration at half of the fitted maximal effect. In short, it runs like this: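 Seed 2500 LYMP1-001 cells/well, incubate 5 hr at 37 C; add compound, 16 hr at 37 C; add MultiTox-Fluor reagent, 60 min RT; read dead-cell fluorescence Ex/Em=485/520. Normalize to DMSO and 15 uM tetraoctylammonium bromide.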
Test [8] can be described thus: MultiTox-Fluor Cytotoxicity Assay - LYMP1-001 - Live Cells (AID 947).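 Further: 0% = DMSO only and full inhibition = tetraoctylammonium bromide control.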
Test [9] in a line: Cell Viability - LYMP1-002 - Assay at 16 hr (AID 948). Further: potency means the concentration at half of the fitted maximal effect. In short, it runs like this: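 Acute cytotoxicity is scored as a concentration-dependent fall in intracellular ATP in a human lymphoblastoid line (LYMP1-002) after 16 hr compound exposure at 37 C, measured by luciferase luminescence.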
Test [10] in a line: Confirmation and Secondary Assay for Modulators of Hemoglobin Beta Chain Splicing at IVS2 654 locus (AID 910).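 Further: HeLa cells stably carrying EGFP split by mutant beta-globin IVS2-654 intron; per-well total GFP intensity by laser scanning cytometry after 2-day treatment; % of control where 0% means no effect.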 In short, it runs like this: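 Readout: per-well total peak green fluorescence (488 nm ex, 500–520 nm em) from objects 5–250 µm, reflecting correct splicing of an EGFP-654 reporter. Compounds were applied for 2 days at 37 °C to overnight-plated HeLa EGFP-654 cells; controls were DMSO and 500 nM IVS2-654 PNA.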

Test [11] is described as follows: Confirmation and Secondary Assay for Modulators of Hemoglobin Beta Chain Splicing at IVS2 705 locus (AID 930).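 Further: HeLa cells stably expressing the EGFP-705 splicing reporter; GFP fluorescence per well restored by corrected splicing of the IVS2-705 intron in EGFP; % of control where 0% means no effect.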 In short, it runs like this:
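First, HeLa EGFP-705 cells are seeded at 500/well in Optimem with 2% FCS and left overnight. Next, compound or DMSO is added for 2 days. Finally wells are laser-scanned and total peak GFP intensity scored.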

Test [12] concerns the target Cytochrome P450 3A4 (Homo sapiens) (UniProt P08684). As to the kind of experiment: qHTS Assay for Activators of Cytochrome P450 3A4 (AID 885). Further: nearly all actives have a fitted effect of over 65% in size. In short, it runs like this:
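Activators are scored by enhanced luminescence from CYP3A4 conversion of luciferin-PPXE (25uM, equal to KM) to luciferin, after 60 min at RT with an NADPH-regenerating system.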

Where “and” joins values, the source holds several entries; their conditions need not be identical. Equal values may be shown once. A number with no mark means an inactive call. Results filed as inconclusive are left out. Calls of active or inactive are those of the source. The call rests on the fitted dose curve; in most records, active means well fitted curve in the direction sought with a large enough effect; inconclusive means small, poorly fitted or top-dose-only effect, or another doubt; inactive means no such curve, though single readings can be large; an effect the other way counts as inactive or inconclusive.

Sequence of Cytochrome P450 3A4 (Homo sapiens) (P08684 whole entry, looked up): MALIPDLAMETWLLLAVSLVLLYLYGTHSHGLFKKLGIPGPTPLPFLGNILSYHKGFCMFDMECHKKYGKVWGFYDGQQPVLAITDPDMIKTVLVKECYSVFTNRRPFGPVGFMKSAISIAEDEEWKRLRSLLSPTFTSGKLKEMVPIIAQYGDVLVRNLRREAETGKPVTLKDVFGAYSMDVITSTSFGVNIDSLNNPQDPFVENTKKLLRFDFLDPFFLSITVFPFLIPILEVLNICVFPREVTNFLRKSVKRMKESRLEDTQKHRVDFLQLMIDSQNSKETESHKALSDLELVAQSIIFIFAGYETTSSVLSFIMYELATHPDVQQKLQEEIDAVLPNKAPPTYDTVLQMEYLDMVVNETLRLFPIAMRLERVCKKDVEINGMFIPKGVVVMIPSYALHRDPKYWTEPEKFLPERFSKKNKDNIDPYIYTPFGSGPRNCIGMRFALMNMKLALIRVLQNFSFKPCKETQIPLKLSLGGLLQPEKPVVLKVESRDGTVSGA

With `CCOC(C)OCC`, the caspase-3 activation in test [1] was 0.677%. In addition, the outcome in test [2], in [3], in test [4] and in test [8] was inactive. In addition, the Potency entry in test [5], in test [6], in test [7] and in [9] was “inactive” throughout.

As for `Oc1ccc(/C=C/c2cc(O)cc(O)c2)cc1`, the caspase-3 activation in test [1] was -7.92%. The result in test [2], in test [3], in test [4] and in test [8] was inactive. The Potency result in test [6], in test [7] and in test [9] was “inactive” throughout.

As to `OCl`, the caspase-3 activation in test [1] is 2.43%. Moreover, the result in test [2], in [3], in test [4] and in test [8] was inactive. Besides, the Potency result in test [5], in [6], in test [7] and in test [9] was “inactive” in each case.

Turning to `CC1=CCC2CC1C2(C)C` (stereo not drawn), in test [1], the caspase-3 activation was 0.916%. Further, the compound was classed as inactive in [2], in test [3], in test [4] and in test [8]. Further, the Potency entry in test [5], in [6], in test [7] and in [9] was “inactive” in each case.

With `OC[C@H]1O[C@@H]2O[C@H]3[C@H](O)[C@@H](O)[C@@H](O[C@H]4[C@H](O)[C@@H](O)[C@@H](O[C@H]5[C@H](O)[C@@H](O)[C@@H](O[C@H]6[C@H](O)[C@@H](O)[C@@H](O[C@H]7[C@H](O)[C@@H](O)[C@@H](O[C@H]1[C@H](O)[C@H]2O)O[C@@H]7CO)O[C@@H]6CO)O[C@@H]5CO)O[C@@H]4CO)O[C@@H]3CO`, in test [1], the caspase-3 activation is 0.542%. Further, the compound was classed as inactive in [2], in [3], in test [4] and in [8]. The Potency entry in test [5], in test [6], in test [7] and in [9] was “inactive” each time.

Turning to `CCCCO`, the caspase-3 activation in test [1] was 0.832% and 0.952%. The compound was called inactive in test [2], in [3], in test [4] and in [8]. In addition, the Potency entry in test [5], in test [6], in test [7] and in test [9] was “inactive” each time.

`CO/N=C(/C(=O)N[C@@H]1C(=O)N2C(C(=O)O)=C(COC(N)=O)CS[C@H]12)c1ccco1`: the caspase-3 activation in test [1] was 0.731%. In addition, the compound was called inactive in test [2], in [3], in test [4] and in test [8]. Moreover, the Potency entry in [5], in test [6], in test [7] and in test [9] was “inactive” throughout.

Consider `Cc1ccc(S(=O)(=O)O)cc1C`, for which the caspase-3 activation in [1] was 0.165%. Moreover, the result in test [2], in test [3], in test [4] and in test [8] was inactive. Also, the Potency entry in test [5], in test [6], in [7] and in [9] was “inactive” in each case.

`OCC(O)CO`: the caspase-3 activation in [1] was 3.75% and 1.59%. In addition, the result in test [2], in [3], in test [4] and in test [8] was inactive. In addition, the Potency result in [5], in test [6], in [7] and in test [9] was “inactive” throughout.

Turning to `Nc1nccs1`, in test [1], the caspase-3 activation was 0.166%. Further, the result in test [2], in test [3], in test [4] and in test [8] was inactive. Moreover, the Potency entry in test [5], in [10], in test [6], in test [11], in test [7] and in [9] was “inactive” each time.

Turning to `[O-][N+](=Nc1ccccc1)c1ccccc1`, the caspase-3 activation in test [1] was 0.871%. Besides, the outcome in [2], in [3], in [4] and in [8] was inactive. Also, the Potency result in test [5], in [6], in test [7] and in test [9] was “inactive” in each case.

With `OB(O)O`, in test [1], the caspase-3 activation was -1.81%. Also, the compound was classed as inactive in [2], in test [3], in test [4] and in [8]. The Potency entry in test [5], in test [6], in test [7] and in test [9] was “inactive” in each case.

Turning to `C[C@H]1O[C@@H](O[C@H]2[C@@H](O)C[C@H](O[C@H]3[C@@H](O)C[C@H](O[C@H]4CC[C@@]5(C)[C@H](CC[C@@H]6[C@@H]5C[C@@H](O)[C@]5(C)[C@@H](C7=CC(=O)OC7)CC[C@]65O)C4)O[C@@H]3C)O[C@@H]2C)C[C@H](O)[C@@H]1O`, in [1], the caspase-3 activation is -3.59%. In addition, the compound was called inactive in test [2], in [3] and in test [4]. The Potency result in test [5] is “inactive”. The Potency in test [6] was 316 nM (active); in test [7], 794 nM (active); in test [9], 199 nM (active).

As to `NCCN`, in test [1], the caspase-3 activation was 0.975%. Moreover, the compound was called inactive in [2], in test [3], in [4] and in test [8]. The Potency result in test [5], in [6], in test [7] and in test [9] was “inactive” throughout.

Turning to `c1ccc2ccccc2c1`, the caspase-3 activation in test [1] was -0.432%. Moreover, the compound was called inactive in test [2], in test [3], in test [4] and in [8]. Moreover, the Potency result in [5], in test [6], in test [7] and in [9] was “inactive” in each case.

Regarding `ClC(Cl)Cl`, in test [1], the caspase-3 activation was 0.0594%. Moreover, the result in [2], in test [3], in [4] and in test [8] was inactive. Also, the Potency result in test [5], in test [6], in [7] and in test [9] was “inactive” throughout.

Consider `NC(N)=O`, for which the caspase-3 activation in test [1] is 1.05%. Further, the result in test [2], in [3], in [4] and in [8] was inactive. Further, the Potency entry in [5], in test [10], in test [6], in test [11], in test [7] and in test [9] was “inactive” each time.

On to `CC(C)(C)CC(C)(C)c1ccc(OCCO)cc1`, for which, in test [1], the caspase-3 activation was 5.17%. The outcome in [2], in [3], in test [4] and in test [8] was inactive. Moreover, the Potency result in test [12], in [7] and in test [9] was “inactive” throughout.

The values above are taken from PubChem BioAssay (NCATS).
